Source: PubChem (National Center for Advancing Translational Sciences (NCATS))
Shown are actives, neighbours in structure and some others; about 9% of the full set was active somewhere.
HP1b binding inh = HTS for Inhibitors of HP1-beta Chromodomain Interactions with Methylated Histone Tails | Chromobox protein homolog 1 (Homo sapiens), P83916 | AlphaScreen HP1-beta / biotin-H3K9me3 peptide binding | Potency, µM (highest dose often 114 µM), for the others: at the highest dose activity change, negative = inhibition, actives largely listed as inhibitors | hit rate 0.56% among 390,000 | AID 540317, 2011; further: nearly all actives have a fitted effect of over 70% in size
Target sequence (P83916 whole entry, looked up): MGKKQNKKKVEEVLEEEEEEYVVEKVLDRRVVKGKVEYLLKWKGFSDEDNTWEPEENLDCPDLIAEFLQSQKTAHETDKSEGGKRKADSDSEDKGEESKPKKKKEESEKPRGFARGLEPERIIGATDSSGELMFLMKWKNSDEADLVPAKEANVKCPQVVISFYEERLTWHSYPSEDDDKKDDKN
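HP1-beta protein (50 nM final) preincubated 30 min at room temperature with biotinylated H3(1-18)K9me3 peptide (50 nM) in PBS pH 7.4, 0.01% Tween-20, then compound added for 30 min. AlphaScreen streptavidin donor/nickel chelate acceptor beads (10 ug/mL final), 30 min dark, luminescence read.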
12-LOX inh = Primary qHTS assay for inhibitors of human arachidonate 12S-lipoxygenase (ALOX12): Round 2 | purified 12hLO, xylenol orange hydroperoxide absorbance | AID 1671190, 2021 | Potency, µM (top dose mostly 108 µM), for inactives: at the top dose activity change, negative = inhibition, most hits filed as inhibitors | Polyunsaturated fatty acid lipoxygenase ALOX12 (Homo sapiens), P18054 | hit rate 1.1% among 580,000; further: on the % scale 0 is the no-effect control and ±100 the full control effect
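Hydroperoxide product was detected by ferrous iron/xylenol orange as the 573 to 405 nm absorbance ratio. Arachidonic acid at 40 uM (final) was turned over for 30 min at room temperature by 150 nM human 12hLO, pH 7.0 Hepes buffer, after 15 min compound preincubation.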
BAZ2B inh = qHTS Assay for Inhibitors of BAZ2B; Potency, µM (doses to about 114 µM), without a hit: at the top dose activity change, negative = inhibition, actives largely listed as inhibitors; hit rate 4.4% among 360,000; AlphaScreen BAZ2B-H3K14Ac peptide displacement; further: on the % scale 0 is the no-effect control and ±100 the full control effect; nearly all actives have a fitted effect of over 60% in size
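Multi-concentration screen (max 110 uM) measuring displacement of acetylated histone H3 peptide from BAZ2B by AlphaScreen, using 50 nM protein, 50 nM peptide and 10 ug/mL streptavidin donor plus Ni-chelate acceptor beads.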
PLK1 PBD block = qHTS for Inhibitors of PLK1-PDB (polo-like kinase 1 - polo-box domain): Primary Screen; Serine/threonine-protein kinase PLK1 (Homo sapiens), P53350; Plk1 PBD binding of FITC phosphopeptide, fluorescence polarization; Potency, µM, without a hit: max response, negative = inhibition, actives largely listed as inhibitors; hit rate 2.8% among 360,000; AID 720504, 2013; further: series mostly up to about 57 µM; on the % scale 0 is the no-effect control and ±100 the full control effect; nearly all actives have a fitted effect of over 65% in size
JMJD2A Tudor inh = qHTS Assay for Inhibitors of JMJD2A-Tudor Domain. Lysine-specific demethylase 4A (Homo sapiens), O75164. AlphaScreen JMJD2A-Tudor / H3K4me3 peptide binding. Potency, µM (titrated, usually from 114 µM), for the others: top-dose activity change, negative = inhibition, usual class: inhibitors. hit rate 4.4% among 390,000. AID 504339, 2011; further: on the % scale 0 is the no-effect control and ±100 the full control effect; nearly all actives have a fitted effect of over 50% in size
G9a block = qHTS Assay for Inhibitors of Histone Lysine Methyltransferase G9a. Histone-lysine N-methyltransferase EHMT2 (Homo sapiens), Q96KQ7. G9a H3K9 monomethylation, AlphaScreen, 2 h. Potency, µM (top dose mostly 102 µM), without a hit: at the highest dose activity, negative = inhibition, usual class: inhibitors. hit rate 8.8% among 350,000. AID 504332, 2011; further: on the % scale 0 is the no-effect control and ±100 the full control effect; nearly all actives have a fitted effect of over 75% in size
Target sequence (Q96KQ7 913-1193 limits assumed): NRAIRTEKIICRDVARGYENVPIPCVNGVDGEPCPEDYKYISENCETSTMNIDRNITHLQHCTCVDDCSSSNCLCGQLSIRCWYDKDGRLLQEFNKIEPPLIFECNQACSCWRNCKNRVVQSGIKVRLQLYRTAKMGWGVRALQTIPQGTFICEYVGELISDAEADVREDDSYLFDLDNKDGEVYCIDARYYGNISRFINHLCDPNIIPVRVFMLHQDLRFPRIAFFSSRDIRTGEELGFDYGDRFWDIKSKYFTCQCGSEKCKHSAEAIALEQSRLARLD
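Chemiluminescent proximity detection of H3K9 monomethylation, read after 10 min bead incubation in the dark. Reaction: 20 nM G9a, 500 nM biotin-H3K9 peptide, 20 uM SAM cofactor, 2 h, room temperature, following 15 min enzyme-compound preincubation.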
* hit, by the source's call; i = inactive; ? = inconclusive; / = no result shown; ! = a repeat was not active; [ ] = remark or other dose. The call rests on the fitted dose curve; in most records, active means well fitted curve in the direction sought with a large enough effect; inconclusive means small, poorly fitted or top-dose-only effect, or another doubt; inactive means no such curve, though single readings can be large; an effect the other way counts as inactive or inconclusive. Potency means the concentration at half of the fitted maximal effect.

SMILES | HP1b binding inh | 12-LOX inh | BAZ2B inh | PLK1 PBD block | JMJD2A Tudor inh | G9a block
C/C(=N\NC(=O)c1ccncc1)c1c(O)n(-c2ccccc2)c(=O)[nH]c1=O | 43% | 164% | -8% | -18% | -20% | /
CN1[C@@H]2CC[C@H]1CC(OC(=O)N1Cc3ccccc3NC1=O)C2 (stereo partly specified) | / | 16% | / | / | / | /
S=C=Nc1cccc(C2(N3CCCCC3)CCCCC2)c1 | -18% | -12% | -2% | -20% | -17% | 14µM*
Cc1nccc2c1[nH]c1ccc(Br)cc12 | 7% | -1% | 12% | 5% | -21% | 12%[12.7 µM]
COc1ccc(/C=C/C=C2C(=O)NC(=S)NC2=O)cc1 | -26% | 35µM* | / | 0.53µM* | -31% | /
c1ccc(CN2CCN(Cc3ccc4c(c3)OCCO4)CC2)cc1 | 10% | ? | ? | -4% | -13% | /
N#CC(C#N)=NNc1ccc([N+](=O)[O-])cc1 | ? | ? | 40µM* | 6% | ? | 32µM*
CN(C)[C@@H]1C(=O)C(C(N)=O)=C(O)[C@@]2(O)C(=O)C3=C(O)c4c(O)cccc4[C@@](C)(O)[C@H]3[C@H](O)[C@@H]12 | 4µM*! | ? | 2.8µM* | 5.3µM* | 1.4µM*! | 11µM*
CCn1c(C)[n+](CC)c2ccc(S(=O)(=O)NC)cc21 | 11% | -14% | ? | -5% | -11% | ?
CCOC(=O)[C@]12Cc3cc(C)ccc3[C@H]1N(C(C)C)C(=O)c1ccccc12 | / | ? | / | 11µM* | / | /
CCCOP(=O)(OCCC)C(NC(=O)c1cc(OC)c(OC)c(OC)c1)c1ccccc1 (stereo unspecified) | 7% | 4% | 14% | -5% | -4% | -2%
COc1ccc2[nH]cc(CCN=C(NC(=O)c3ccccc3OC)Nc3nc(C)cc(C)n3)c2c1 | -4% | -20% | 25µM* | / | ? | ?
Clc1cccc(Cl)c1CN1CCN(c2ccccc2)CC1 | ? | ? | 35µM* | -6% | 3.2µM* | 25µM*
COc1c(O)c2c(=O)cc(OC)c3c4c(OC)cc(=O)c5c(O)c(OC)c(C[C@@H](C)OC(=O)c6ccccc6)c(c(c1C[C@@H](C)OC(=O)Oc1ccc(O)cc1)c23)c54 | / | 24%[6.33 µM] | / | / | / | ?
CC(=NNC(=S)N1CC2CCC(CC2)C1)c1nccs1 | ? | ? | / | -10% | 20µM* | /
CC1CN1P1(=O)OCC(C)([N+](=O)[O-])CO1 (stereo unspecified) | 39% | -24% | / | -7% | -9% | /
CCCCCCCSc1cc(OC)c(CCNC)cc1OC | ? | ? | 20µM* | 2% | 45µM* | 22µM*
CC(C)Oc1cccc(CCN)c1 | / | -11% | / | / | / | /
C(#CCN1CCOCC1)COC/C=C/c1ccccc1 | 2% | ? | 1% | -3% | -15% | 45µM*
NC1C=CC=C(C(=O)O)C1 (stereo unspecified) | 31% | 38% | / | -6% | -21% | 3.2µM*
O=C1/C(=C/c2ccc3c(c2)OCO3)N2CCC1CC2 | 24% | -8% | -4% | -8% | -18% | -10%[59 µM]
CC(C)N(Cc1ccccc1)C(=O)CCS(=O)(=O)c1ccc2c(c1)oc(=O)n2C | 51% | 11% | -19% | 17µM* | -4% | 71µM*
COc1ccc(OC)c(NC(=O)C2C(C(=O)O)C3(Cl)C(Cl)=C(Cl)C2(Cl)C3(Cl)Cl)c1 (stereo unspecified) | 9% | ? | -31% | ? | -19% | 45µM*
COC(=O)C(O)(c1ccc(NC(=S)NC(=O)c2ccc(Cl)cc2Cl)c(C)c1)C(F)(F)F (stereo unspecified) | -20% | ? | -35% | 21µM* | 79µM* | 1%[59 µM]
O=C(O)CNC(=O)C(CS)Cc1ccccc1 (stereo unspecified) | 12% | ? | 7% | -1% | -31% | -7%[59 µM]
SMILES | HP1b binding inh | 12-LOX inh | BAZ2B inh | PLK1 PBD block | JMJD2A Tudor inh | G9a block
CCOc1nc(NC(C)C)nc(N2CC3CC(C2)c2cccc(=O)n2C3)n1 (stereo unspecified) | ? | -3% | 11% | 7.5µM* | 20µM* | -28%
Cc1cc(C(C#N)c2ccc(Cl)cc2)c(Cl)cc1NC(=O)c1cc(I)cc(I)c1O (stereo unspecified) | -13% | ? | 45µM* | ? | 50µM* | 14µM*
C=C1[C@@H](C)[C@H]2[C@H](Cc3ccccc3)NC(=O)[C@]23[C@H](OC(C)=O)/C=C/[C@](C)(O)C(=O)[C@@H](C)C/C=C/[C@H]3[C@@H]1O | / | -6% | / | / | / | 5%[59 µM]
O=C1NS(=O)c2cc([N+](=O)[O-])cc([N+](=O)[O-])c21 (stereo unspecified) | 44% | -14% | ? | 24µM* | -14% | /
COc1ccc(CNCCc2ccccc2F)c(OC)c1C | ? | ? | ? | 3% | 18µM* | 79µM*
CCN(CC)Cc1cc(Nc2ccnc3cc(Cl)ccc23)ccc1O | 17% | -16% | 50µM*! | -8% | -28% | ?
CCCCCCC(=O)c1c(O)n(-c2ccccc2OC)c(=O)[nH]c1=O (tested in a mixture with another compound) | 11% | ? | -4% | -5% | -13% | 7%
CCCN(CCC)[C@@H]1CCc2c(F)ccc(O)c2C1 | / | / | / | / | / | 50µM*
O=c1[nH]c(=O)n(Cc2ccco2)c(O)c1C=NCCN1CCNCC1 | 45% | 215% | -2% | -9% | -4% | -10%
CCc1ccc(N2C(=O)NC(=O)/C(=C/c3cccn3CCOc3ccc(C(C)CC)cc3)C2=O)cc1 (stereo unspecified) | 13% | ? | -36% | -11% | -17% | 10%[59 µM]
COc1cc2c(cc1O)C(Cc1ccc(O)cc1)NCC2 (stereo unspecified) | 36% | 25% | -29% | -6% | -13% | 79µM*
O=C(OCC(=O)c1ccc([N+](=O)[O-])cc1)/C(=C\c1ccc(Cl)cc1)NC(=O)c1ccccc1 | 16% | -9% | -18% | -9% | -18% | ?
O=P(Nc1c(Cl)cccc1Cl)(c1ccccc1)c1nc2c(s1)CCCC2 (stereo unspecified) | 46% | / | -7% | 0% | -11% | 12%[0.0925 µM]
Cc1ccc(N2C(=O)NC(=O)/C(=C\c3ccc(N4CCOCC4)cc3)C2=O)cc1 | 37% | ? | 1% | 6µM* | -13% | ?
COc1ccc(CCCc2nnc(SCC(=O)Nc3ccc(C)c(C)c3)o2)cc1 | 3% | ? | -26% | 5% | ? | 22µM*
